# Assay outcomes as filed in PubChem.
# HPGD inh = blocks human HPGD enzyme activity; AID 894; purified HPGD, NADH fluorescence kinetic, PGE2 substrate; P15428; 150,000 compounds, 4.3% hits; Potency, µM, usual class: inhibitors
#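 20 nM HPGD preincubated 15 min at room temperature with compound in 50 mM Tris-HCl pH 8, 0.01% Tween 20. Started with 1 mM NAD+ and 30 uM prostaglandin E2; NADH fluorescence (360/450 nm) read 5 times over 30-s intervals, last minus first.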
# ALDH1A1 inh = inhibitors of human aldehyde dehydrogenase 1A1; P00352; Purified ALDH1A1, NADH fluorescence, propionaldehyde substrate; Potency, µM (highest dose often 75.3 µM), most hits filed as inhibitors; 220,000 compounds, 7.3% hits; AID 1030
# Target sequence (P00352 whole entry, looked up): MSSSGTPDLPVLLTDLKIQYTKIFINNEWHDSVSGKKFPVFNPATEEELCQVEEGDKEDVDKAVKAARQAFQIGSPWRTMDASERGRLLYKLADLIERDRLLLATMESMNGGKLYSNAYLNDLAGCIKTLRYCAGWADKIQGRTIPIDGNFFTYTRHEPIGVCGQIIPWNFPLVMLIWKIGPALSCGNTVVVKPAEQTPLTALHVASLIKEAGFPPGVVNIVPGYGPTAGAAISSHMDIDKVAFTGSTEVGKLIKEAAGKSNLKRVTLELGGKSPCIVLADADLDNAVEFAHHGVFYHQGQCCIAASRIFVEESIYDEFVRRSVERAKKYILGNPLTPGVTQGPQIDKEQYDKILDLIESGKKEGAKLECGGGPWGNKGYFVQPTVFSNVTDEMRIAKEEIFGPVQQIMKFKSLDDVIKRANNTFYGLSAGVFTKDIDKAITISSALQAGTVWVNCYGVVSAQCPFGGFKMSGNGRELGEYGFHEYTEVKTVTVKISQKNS
# PNC inhibitor = blocks assembly of the perinucleolar compartment; PC3M PTB-GFP, PNC prevalence imaging, 16 h; hits give low values; activity change (PNC), negative = inhibition, % at 10 µM; 140,000 compounds, 3.1% hits; AID 2417;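 active = readout at or below -70, meaning at least 70% loss of cells showing the perinucleolar compartment, a nuclear body marking cancer cells; inconclusive = readout between -30 and a set limit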
#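 Read-out is percentage of cells bearing a perinucleolar compartment, from automated 20x imaging of fixed, Hoechst-stained PC3M PTB-GFP cells. Cells were seeded 4 h, then exposed 16 h to compound (23 nl of library stock) in duplicate plates.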
# KDM4E inh = blocks human JMJD2E demethylase activity | B2RXH2 | JMJD2E catalytic domain, FDH-coupled NADH fluorescence (FDH is formaldehyde dehydrogenase) | Potency, µM (series often up to 57.1 µM), most hits filed as inhibitors | 230,000 compounds, 1.6% hits; note: nearly all actives have a fitted effect of over 50% in size
# Numbers stand for hits; i = inactive; ? = inconclusive; nt = not tested or not shown; ! = not active in a repeat; [ ] = dose if it differs, or a comment. The list is not random: actives were taken first. Their share in the collection is about 11%. Unless noted, calls come from the whole dose curve; as a rule, active = well fitted inhibition curve with a large enough effect (not every such curve was filed as active); inconclusive = small, poorly fitted or top-dose-only effect, or another doubt; inactive = no such curve, though single readings can be large or run the other way.
SMILES,HPGD inh,ALDH1A1 inh,PNC inhibitor,KDM4E inh
CCn1c(O)c(N=NC(=S)NCC2CCCO2)c2ccccc21 (configuration not stated),nt,0.5µM,nt,i
Cc1ccc(NC(=O)CCC(=O)c2cccs2)c(O)c1,nt,nt,nt,i
O=C(c1nnsc1S(=O)(=O)c1ccc(Cl)cc1)N1CCOCC1,nt,2.8µM,nt,i
O=C1Oc2ccccc2C(=O)/C1=C\N1C(=O)N/C(=C\c2ccccc2O)C1=O,i,?,nt,nt
O=C(CSc1nc2ncccc2[nH]1)c1cccc([N+](=O)[O-])c1,?,8.9µM,-113,i
COC(=O)c1ccc(C(/C=C/[C@@H](C)C(=O)NCc2ccc(OC)c(O)c2)NC(=O)OCc2ccccc2)cc1 (some centres not stated),i,?,nt,i
Cc1ccc(-c2csc3ncn(-n4c(C)ccc4C)c(=O)c23)o1,28µM,32µM,?,?
C[C@@H](N=C(N)N)C(=O)O,i,i[13.5 µM],nt,nt
COC(=O)C1=C(C)NC(=O)NC1c1ccc(-c2ccc(Cl)cc2)o1 (configuration not stated),nt,11µM,nt,i
Cc1ccc2sc(N(CCCN(C)C)C(=O)c3nc4ccccc4s3)nc2c1C,nt,i,nt,i
O=C(NCCc1c[nH]c2ccccc12)C(=O)NCC1OCCCN1S(=O)(=O)c1cc(F)ccc1F (configuration not stated),nt,i,nt,i
O=c1oc2ccccc2c(NCc2cccc(F)c2)c1[N+](=O)[O-],20µM,25µM,i,i
Cc1ccc(C(=O)N2CCN(c3cc(=O)[nH]nc3-c3ccccc3)CC2)cc1,i,16µM,i,i
Cc1ccc(-n2nnnc2SCC(=O)N2c3ccccc3NC(=O)C2(C)C)cc1,i,i,-100,i
CNc1nc(Sc2ccccc2)cc(C(F)(F)F)n1,35µM,35µM,i,i
O=C(NCc1ccccc1)c1ccc2c(c1)OCCO2,?,i,i,i
CSC1CCCCC1(O)CSc1nc2c(cc1C#N)CCCC2 (configuration not stated),7.9µM,7.9µM,?,?
CCn1c(=NC(=O)CN2C(=O)CCC2=O)sc2c(C)cc(C)cc21,14µM,i,i,i
O=C(CCS(=O)(=O)c1cccc2nonc12)NCCc1ccccc1,i,22µM,?,i
O=C(c1cn(-c2ccccc2)nc1-c1cccs1)N1CCOCC1,i,i,i,i
COc1cc2c(cc1OC)CN(Cc1nc3ccsc3c(=O)[nH]1)CC2,?,?,-83,?
Cc1sc2nc(COC(=O)CNC(=O)c3ccc(C(C)(C)C)cc3)[nH]c(=O)c2c1C,i,8.9µM,i,i
CNC(=O)c1cc2cc(OC)ccc2oc1=N,?,?,i,?
COc1c(Cl)cnn(-c2ccc(C)cc2)c1=O,i,?,i,i
CC(C)(C)OC(=O)NCCc1nnc(S(=O)(=O)Cc2ccc(Cl)cc2Cl)o1,2.5µM,2.8µM,i,i
SMILES,HPGD inh,ALDH1A1 inh,PNC inhibitor,KDM4E inh
Cn1c(SCc2ccc(C(C)(C)C)cc2)nnc1C1COc2ccccc2O1 (configuration not stated),nt,?,nt,i
CCOC(=O)N1CCN(C(=O)Cc2ccc(Cl)cc2)CC1,nt,i,?,i
Cc1ccc(-n2nnnc2SCC(=O)NNC(=O)c2ccco2)c(C)c1,i,?,i,i
COC(=O)[C@@H]1C[C@H]1[C@@H](NC(=O)Oc1ccc(F)cc1)c1ccccc1,i,7.9µM,nt,i
COc1ccc(CCNC2CC(=O)N(CCc3ccc(OC)c(OC)c3)C2=O)cc1OC (configuration not stated),i,6.3µM,i,i
CCOC(=O)Nc1cc(Br)c2c(c1)OCCO2,14µM,i,i,i
CCN1C(=O)c2cccc3c(NC(=O)C(C)(C)C)ccc1c23,i,?,i,i
O=C1Nc2ccc(F)cc2C12SCCS2,i,i,i,i
Cc1ccc(N=C2SC(C(=O)NCCc3ccccc3)CC(=O)N2C)cc1C (configuration not stated),nt,10µM,nt,i
CC1CCN(CCNC(=S)Nc2ccc(Cl)cc2)CC1,nt,i,nt,i
O=C(C(=O)N1CCc2ccccc2C1)c1cn(CC(=O)N2CCCC2)c2ccccc12,i,i,i,i
Cc1ccc(S(=O)(=O)N/N=C/c2ccc(OC3CSC3)cc2)cc1,i,i,i,i
Cc1nnc(SCC(=O)NCC2CCCO2)n1-c1ccccc1 (configuration not stated),i,?,-118,i
CCc1cc(C(=O)c2ccc(C)cc2)c(NC(=O)CCl)s1,i,2.5µM,i,i
NS(=O)(=O)c1ccc(N2CCCC2=O)c([N+](=O)[O-])c1,nt,i,nt,?
CC(C)CSc1ncc(-c2cccc(C(F)(F)F)c2)cn1,i,22.4µM,i,i
COC(C(=O)Nc1cccc([N+](=O)[O-])c1)c1ccccc1 (configuration not stated),nt,20µM,nt,i
COc1ccc(Cn2nnc3c(=O)[nH]c(C4CCCN(C(=O)c5ccccc5)C4)nc32)cc1 (configuration not stated),13µM,i,i,i
O=C(c1ccccc1)c1cccs1,nt,i,nt,i
Cn1nc(-c2ccc(C(=O)N3CCN(Cc4ccccc4)CC3)cc2)c2ccccc2c1=O,16µM,i,i,i
O=C(COC(=O)c1c2c(nc3ccccc13)CCN(Cc1ccccc1)C2)Nc1c(F)cccc1F,i,?,i,?
Fc1ccc(NCc2nnc(SCc3nnc(-c4ccccc4)o3)n2Cc2ccccc2)cc1,28µM,i,i,i
COc1ccc(-n2c(=O)c3c4c(sc3n3c(=S)[nH]nc23)CCCC4)cc1,i,i,?,?
CC(C)C(=O)OCc1cn(-c2ccc(Cl)c(Cl)c2)nn1,nt,?,nt,i
O=S(=O)(c1ccc(Cl)nc1)N1CCN(Cc2ccc3c(c2)OCO3)CC1,i,14µM,i,i
SMILES,HPGD inh,ALDH1A1 inh,PNC inhibitor,KDM4E inh
O=C(O)Cc1cn(Cc2ccc(F)cc2)c2ccccc12,nt,i,nt,i
O=C(Nc1nnc(CSCc2ccc(F)cc2)s1)c1ccc([N+](=O)[O-])cc1,?,?,-96,i
Cc1cc(N2CCCC2)ccc1/C=C1\NC(=S)N(C)C1=O,nt,4.47µM,nt,i
O=C(CSC1=NCCN1)c1ccccc1,i,i[13.5 µM],nt,nt
O=C(NC1CC1)c1ccc(CSCc2cccc(F)c2)o1,i,?,-105.7,i
Cc1ccc(-c2ccc(/C=N/N3C(=O)C4C5C=CC(C6CC56)C4C3=O)o2)c([N+](=O)[O-])c1 (configuration not stated),12.6µM,?,i,i
CC(=O)c1ccc(Oc2ncnc3sccc23)c(CN2CCOCC2)c1,25µM,?,i,i
CNc1nc2[nH]c(=O)c3c(c2s1)OC(N)=C(C#N)C3c1cccc(F)c1 (configuration not stated),?,7.1µM,i,i
O=S(=O)(Cc1cc(Oc2ccccc2)nc(-c2ccccc2)n1)c1ccccc1,i,i,-102,i
CC(C)C(=O)Nc1nnc(CSCc2ccccc2F)s1,i,i,i,i
Cc1ccc(CC(=O)NCc2ccc(Cl)cc2)cc1,nt,?,nt,i
O=C(c1ccco1)N1CCN(c2ncnc3c2cnn3-c2ccccc2)CC1,i,?,i,i
CC(=O)OC(C(=O)c1ccccc1)c1ccccc1 (configuration not stated),i,22µM,nt,nt
COC(=O)[C@@H]1O[C@@H](c2c(OC)c(OC)c(C)c(OC)c2OC)[C@H](C)[C@@H](O)[C@@H]1C,nt,i[13.5 µM],nt,nt
Oc1ccc(-c2nc(-c3ccc(O)c(O)c3)cs2)cc1,?,11µM,-101,28µM
NS(=O)(=O)c1cccc2c1c([N+](=O)[O-])cc1nc(O)c(O)nc12,16µM,i,nt,?
